This is a sample that favours compounds with a hit; in the whole collection about 5.6% have one here.
PKM2 activator – activators of human pyruvate kinase M2 | P14618 | purified PKM2, Kinase-Glo ATP luminescence, activation; response scale: 0% is enzyme alone, no compound | Potency, µM (series often up to 57.5 µM), without a hit: at the highest dose activation, actives largely listed as activators | hit rate 0.34% among 260,000 | AID 1631; note: potency is the fitted concentration of half-maximal effect; nearly all actives have a fitted effect of over 55% in size
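hPK-M2, >95% pure; 0.1 mM ADP / 0.5 mM PEP final; imidazole pH7.2 buffer w/ 7 mM MgCl2, 50 mM KCl; 1 h RT; Kinase-Glo lum. Intermediate enzyme activity for dual inhibitor/activator qHTS.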
Six1-Eya2 blk – blocks human Six1 binding to Eya2. Q15475+O00167. hit rate 0.56% among 360,000. activity change, % (no concentration beside the values). AlphaScreen GST-Six1/His-Eya2 binding, biochemical; active compounds read low. AID 651725; in the data active = activity change below about -65%; inconclusive = mostly about -30% to -63%
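Homogeneous AlphaScreen proximity assay pairing GST-Six1 with His-tagged Eya2 (added as 5X mix: 250 nM and 500 nM) in 50 mM Tris pH 8.0, 300 mM NaCl, 1 mM TCEP. Glutathione donor and nickel acceptor beads; 1 h, 37 °C, dark.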
VP16 counter – inhibits Gal4-VP16 luciferase reporter, ROR gamma counter-screen | Drosophila S2 Gal4-VP16 UAS-luciferase, luminescence, 20 h | Potency, µM (top dose mostly 53.6 µM), for inactives: at the top dose activity, negative = inhibition, hits mostly inhibitors | hit rate 3.5% among 310,000 | AID 2546;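 note: Gal4-VP16 expression switched on by copper sulfate through the metallothionein promoter; potency is the fitted concentration of half-maximal effect; nearly all actives have a fitted effect of over 50% in size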
CtBP-E1A inh – inhibitors of CtBP/E1A interaction; AlphaScreen GST-E1A/His-CtBP binding, 1536-well; active compounds read low; activity change, % (test concentration not listed); hit rate 0.49% among 340,000; in the data active = activity change below about -65%; inconclusive = mostly about -30% to -63%
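AlphaScreen with 125 nM GST-E1A and 125 nM His-CtBP (5X stocks) in Tris pH 8.0, 300 mM NaCl, BSA, Tween 20, TCEP. Compounds preincubated 2 h at 37 deg C, then glutathione donor/nickel acceptor beads added for 1 h at 37 deg C in dark.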
RORgamma inh – blocks mouse ROR gamma transcriptional activity. Drosophila S2 Gal4-RORgamma UAS-luciferase reporter, 20 h. AID 2551. hit rate 5.4% among 310,000. Potency, µM (series often up to 53.6 µM), for the others: at the top dose activity change, negative = inhibition, usual class: inhibitors; note: potency is the fitted concentration of half-maximal effect; nearly all actives have a fitted effect of over 60% in size
Target sequence (P51450 whole entry, looked up, the tested form may be a part): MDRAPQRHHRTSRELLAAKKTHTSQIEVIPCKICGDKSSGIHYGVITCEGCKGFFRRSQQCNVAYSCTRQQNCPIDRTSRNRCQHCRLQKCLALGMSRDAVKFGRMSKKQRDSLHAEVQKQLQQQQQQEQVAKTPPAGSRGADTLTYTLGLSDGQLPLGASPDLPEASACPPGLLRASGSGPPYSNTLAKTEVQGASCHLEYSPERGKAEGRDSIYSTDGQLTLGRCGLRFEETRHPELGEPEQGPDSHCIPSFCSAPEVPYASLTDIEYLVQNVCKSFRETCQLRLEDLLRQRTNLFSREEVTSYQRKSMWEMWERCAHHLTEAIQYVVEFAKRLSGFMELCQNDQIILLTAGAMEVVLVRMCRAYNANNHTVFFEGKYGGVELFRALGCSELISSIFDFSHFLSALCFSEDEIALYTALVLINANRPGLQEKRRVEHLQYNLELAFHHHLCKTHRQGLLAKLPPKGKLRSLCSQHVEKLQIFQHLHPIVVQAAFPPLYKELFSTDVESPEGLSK
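ROR gamma transcriptional activity was tracked as Gal4-UAS luciferase output in stably transfected Drosophila Schneider cells, with compound added 1 hr before 700 uM copper sulfate induction and a 20 hr ambient-temperature incubation.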
* hit, by the source's call; ? = inconclusive; . = not tested or not shown; ! = not active in a repeat; [ ] = another dose, or the depositor's remark. Unless noted, calls come from the whole dose curve; as a rule, active = well fitted curve in the direction sought with a large enough effect; inconclusive = small, poorly fitted or top-dose-only effect, or another doubt; inactive = no such curve, though single readings can be large; an effect the other way counts as inactive or inconclusive. % is set by controls: 0 for no effect and ±100 for the full control effect.

SMILES	PKM2 activator	Six1-Eya2 blk	VP16 counter	CtBP-E1A inh	RORgamma inh
COc1cc(NC(=O)Cc2ccccc2)ccc1NC(=O)c1ccco1	0.9%	-7.9	5.5%	-9.9	39.8%
Cn1c(=O)oc2cc(S(=O)(=O)Nc3cccc(C(=O)O)c3)ccc21	-2.2%	1.6	1.7%	3.0	-10.1%
CCOC(=O)N=Nc1c(O)n(CC(=O)OC)c2ccccc12	-2.7%	7.5	4.3%	-12.7	3.5%
O=C1Nc2ccccc2-c2nnnn2C1N1CCCCC1 (stereo not drawn)	.	1.7	.	-6.7	.
Cc1ccccc1-c1cncnc1NCc1cccs1	.	.	-13.9%	.	-0.7%
C/C(CC(=O)NCc1ccccc1)=N\NC(N)=S	-5.6%	3.0	-2.2%[10 µM]	3.3	10µM*
O=C(N/N=C/c1ccccn1)c1cc([N+](=O)[O-])cc([N+](=O)[O-])c1	0.6%	?	4.47µM*	.	3.55µM*
O=C(Nc1ccc([N+](=O)[O-])cc1Br)c1cc2ccccc2nc1Cl	-11.6%	-3.2	3.4%	4.0	-0.6%
CCc1nnc(NC(=O)c2cccc(S(=O)(=O)N(C)c3ccccc3)c2)s1	-3.3%	3.8	5.0%	-9.4	-15.1%
Cc1cc2nnc(SCc3ccc4c(c3)OCO4)n2c2ccccc12	.	9.5	.	4.6	.
COc1ccc(C(=O)CSc2nc(-c3ccccn3)nc(C)c2Cl)cc1	1.5%	8.7	?	-9.5	2.82µM*
Cc1nc2c(C#N)c(C)[nH]n2c(=O)c1Cc1ccccc1	-7.4%	-24.8	2.0%	10.8	-42.4%
O=C(NCCN1CCN(Cc2ccccc2)CC1)c1ccc(CS(=O)(=O)c2ccc(Br)cc2)o1	.	-0.7	0.5%	-14.2	12.0%
Nc1ncnc(Oc2cccc3cccnc23)c1[N+](=O)[O-]	0.5%	-66.6*	8.91µM*	-13.1	4.47µM*
COc1ccc2c(c1)c1ncn(CCN3CCCC3)c(=O)c1n2C	-2.0%	-16.5	0.8%	-12.9	?
Cc1ccc(CNC(=O)Cn2ccc3cc(S(=O)(=O)N4CCCC4)ccc32)o1	15.8µM*	-1.3	-5.7%	-7.8	-7.0%
O=C(CNS(=O)(=O)c1ccc([N+](=O)[O-])cc1)N/N=C/c1ccc(O)cc1O	.	-72.7*	5.2%	?	-26.0%
O=C(COC(=O)Cc1c(F)cccc1Cl)NCc1ccc2c(c1)OCO2	.	4.0	.	4.4	.
CCCCNC(=S)NNC(=O)c1nn(C)cc1Cl	0.5%	2.3	-29.9%	0.0	14.1µM*
O=C(NN=Cc1ccc(O)cc1O)c1ccccc1NS(=O)(=O)c1cccs1	.	?	.	-80.0*	.
Cc1noc(C)c1-c1ccc2ncnc(NCc3ccc(F)cc3)c2c1	.	.	-12.4%	.	8.6%
CC1=CC(C)C(/C=N/N=C(N)N)C(C)C1 (stereo not drawn)	0.2%	16.0	-7.1%	-1.2	-33.9%
COc1cc(/C=N/NC(=O)c2cc[n+]([O-])cc2)ccc1O	2.3%	?	3.5%	?	-1.4%
COc1ccc2oc(=O)c(C(=O)Nc3cccc(C(C)=O)c3)cc2c1	0.9%	3.1	5.62µM*	.	2µM*
Cc1ccccc1NC(=S)N/N=C/C(C)c1ccccc1 (stereo not drawn)	-9.4%	-1.4	8.91µM*	3.5	1.78µM*
SMILES	PKM2 activator	Six1-Eya2 blk	VP16 counter	CtBP-E1A inh	RORgamma inh
O=C(NN1C(=O)c2ccccc2C1=O)c1ccc2c(c1)C(=O)N(CC1CCCO1)C2=O (stereo not drawn)	1.4%	-12.7	-14.1%	0.1	4.3%
CCOC(=O)N1CCN(C(=O)c2cc3c(s2)-c2c(C)cccc2OC3)CC1	.	15.5	-3.7%	23.3	-2.8%
COc1ccc(/C(C)=N/N2C(C)CCCC2C)c(OC)c1 (stereo not drawn)	.	2.8	?	0.0	12.6µM*
O=C(/C=C/c1ccco1)Nc1ccc2c(c1)OCCO2	-6.3%	-4.2	?	7.3	?
Cc1cc(=O)c2c(O)c3c(O)cc(O)c4c5c(O)cc(O)c6c(O)c7c(=O)cc(C)c8c1c2c(c34)c(c65)c78	.	.	-18.4%	.	-21.0%
Cc1ccc2nc(NC(=O)CNS(=O)(=O)c3ccc(Br)s3)sc2c1	-0.1%	1.5	-4.1%	5.4	-30.3%
CCc1ccc(C(=O)/C=C/Nc2ccc(S(=O)(=O)Nc3onc(C)c3C)cc2)cc1	4.8%	-20.7	15.8µM*	-20.0	?
Cc1ccc(-c2cc(-c3ccccc3Cl)c(C#N)c(N)n2)o1	?	9.8	-4.9%	16.7	?
O=c1c2cc(N3CCOCC3)ccc2[nH]c(=S)n1Cc1cccc(Cl)c1	3.4%	1.0	5.62µM*	24.9	3.55µM*
O=C(CSc1nnc(-c2ccc(O)cc2)n1Cc1ccccc1)NNC(=O)c1ccc(Br)cc1	-7.2%	-13.2	28.0%	-10.1	9.2%
COc1ccc(/C=C/c2nc3ccccc3n2C)cc1	-59.0%	11.9	?	-9.4	2µM*
O=C(N/N=C/c1ccc(N2CCOCC2)s1)c1ccccc1Cl	.	-1.8	?	-5.2	7.94µM*
Cc1cc2c(cc1C)NC(c1c(C)n(C)n(-c3ccccc3)c1=O)C1=C(CC(C)(C)CC1=O)N2 (stereo not drawn)	4.9%	-1.7	-29.4%	24.2	12.6µM*
Cc1ccc(NNC(N)=S)cc1Cl	9.6%	1.3	5.01µM*	-0.4	?
O=c1c2cc(N3CCOCC3)ccc2[nH]c(=S)n1CCCN1CCCC1	-0.3%	-6.5	-2.8%	-3.1	5.5%
COc1cc(O)c2c(c1)oc(=O)c1c3cc(O)c(O)cc3oc21	.	.	?	.	12.6µM*!
O=C(Nc1nc(-c2ccc(Cl)cc2Cl)cs1)c1ccc(OCC2CCCO2)cc1 (stereo not drawn)	4.4%	6.4	17.8µM*	2.7	-36.8%
O=C(N/N=C/C=C\c1ccc([N+](=O)[O-])cc1)c1cccnc1	-4.0%	15.3	?	-1.1	5.62µM*
Cc1cc(Nc2ccccc2)c2c([N+](=O)[O-])ccc(C)c2n1	2.1%	-6.0	35.5µM*	-8.5	?
c1ccc(-c2cc3c(ccc4nonc43)nn2)cc1	-3.0%	-2.3	5.8%	4.8	13.6%
Cc1cc(NS(=O)(=O)c2ccc(Nc3nc(-c4sc(N)nc4C)cs3)cc2)no1	6.9%	-90.8*	-9.8%	-90.4*	-7.1%
O=C(NC(=S)Nc1ccccn1)c1cccc([N+](=O)[O-])c1	0.8%	?	?	-73.9*	3.55µM*
N/C(=N\OC(=O)c1ccc(Cl)cc1Cl)c1cccnc1	-9.8%	0.1	?	.	-27.9%
Cc1cccc(C(=O)Nc2sc3c(c2C(=O)O)CCC3)c1	-14.4%	-2.0	4.8%	-5.2	-15.1%
CCCCOc1ccc(C(=O)CCN2CCCCC2)cc1	4.6%	0.8	14.1µM*	0.0	?
N/C(=N/O)c1nc(N2CCCC2)nc(N(c2ccccc2)c2ccccc2)n1	0.9%	-8.2	15.0%[0.365 µM]	-10.2	8.91µM*
Cc1ccc(S(=O)(=O)NCc2ccccc2)cc1C(=O)N1CCCCCCC1	.	7.4	.	2.8	.
COC(=O)CC(NC(=S)NC(=O)c1ccccc1)c1ccc(Br)cc1 (stereo not drawn)	.	-15.6	?	.	12.6µM*

Screens: PubChem, National Center for Advancing Translational Sciences (NCATS)
